Source: the supplement of paper PMC11732987, “Enantioselective OTUD7B fragment discovery through chemoproteomics screening and high-throughput optimisation” (Communications Chemistry, 2025)

What was measured:
Test in all cases: log2 ratio of Biotin-Ahx-Ub-VS probe labelling (fragment/DMSO); higher = less target engagement (more negative = stronger competition), active = hit call of the paper (q ≤ 0.05, log2 ratio ≤ -1)
Conditions in all cases: compound concentration: 200 uM; treatment time: 3 h
[1] = target: T1, OTUD6B (UniProt Q8N6M0)
T1 sequence (whole entry): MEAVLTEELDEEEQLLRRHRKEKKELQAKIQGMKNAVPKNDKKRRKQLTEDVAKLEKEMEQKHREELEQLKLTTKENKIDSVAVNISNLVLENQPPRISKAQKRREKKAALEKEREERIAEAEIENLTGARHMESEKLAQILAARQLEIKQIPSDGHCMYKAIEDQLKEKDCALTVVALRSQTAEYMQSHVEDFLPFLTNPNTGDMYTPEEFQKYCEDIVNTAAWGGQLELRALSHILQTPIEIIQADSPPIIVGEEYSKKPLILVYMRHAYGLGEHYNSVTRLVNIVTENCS
Summary of the method: (§1)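 Lysate from HEK293T cells, 495 µg per sample in Tris/CHAPS/IGEPAL buffer with protease inhibitors, was treated for 3 h in triplicate with fragment at 200 µM or vehicle. Biotin-Ahx-Ub-VS was next added at 0.5 µM final for 1 h. The labelled DUBs were enriched with NeutrAvidin, digested with LysC and trypsin, and run by diaPASEF LC-MS/MS, with values given as average log2 fragment/vehicle ratios by unpaired t-test on global-median-normalised Spectronaut quantities of proteins with ≥2 unique peptides.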

[2] = target: T2, OTUD7B (UniProt Q6GQQ9)
T2 sequence (whole entry): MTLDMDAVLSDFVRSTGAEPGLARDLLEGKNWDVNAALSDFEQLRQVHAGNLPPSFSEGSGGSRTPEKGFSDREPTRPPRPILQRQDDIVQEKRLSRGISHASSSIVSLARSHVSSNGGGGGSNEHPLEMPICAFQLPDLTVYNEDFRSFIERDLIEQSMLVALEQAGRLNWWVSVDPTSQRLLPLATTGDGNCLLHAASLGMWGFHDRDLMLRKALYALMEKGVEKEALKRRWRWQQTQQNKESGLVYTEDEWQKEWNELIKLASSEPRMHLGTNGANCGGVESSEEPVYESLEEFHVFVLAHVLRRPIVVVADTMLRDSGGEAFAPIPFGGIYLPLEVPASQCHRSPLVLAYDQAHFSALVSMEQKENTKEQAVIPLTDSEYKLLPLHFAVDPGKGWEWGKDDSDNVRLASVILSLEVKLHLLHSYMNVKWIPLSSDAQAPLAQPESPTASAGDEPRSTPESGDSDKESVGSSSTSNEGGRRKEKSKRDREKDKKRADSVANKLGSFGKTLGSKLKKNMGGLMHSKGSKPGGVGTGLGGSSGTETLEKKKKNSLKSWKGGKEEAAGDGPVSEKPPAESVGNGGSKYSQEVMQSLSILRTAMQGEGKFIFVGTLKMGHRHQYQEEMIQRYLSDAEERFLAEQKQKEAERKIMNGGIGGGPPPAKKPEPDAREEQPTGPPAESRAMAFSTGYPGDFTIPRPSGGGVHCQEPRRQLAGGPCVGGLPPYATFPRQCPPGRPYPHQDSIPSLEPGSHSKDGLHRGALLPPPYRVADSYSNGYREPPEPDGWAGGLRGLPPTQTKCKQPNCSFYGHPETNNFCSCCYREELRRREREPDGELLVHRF
Summary of the method: as §1

[3] = target: PRPF8 (UniProt Q6P2Q9)
Summary of the method: as §1

[4] = target: T3, PSMD7 (UniProt P51665)
T3 sequence (whole entry): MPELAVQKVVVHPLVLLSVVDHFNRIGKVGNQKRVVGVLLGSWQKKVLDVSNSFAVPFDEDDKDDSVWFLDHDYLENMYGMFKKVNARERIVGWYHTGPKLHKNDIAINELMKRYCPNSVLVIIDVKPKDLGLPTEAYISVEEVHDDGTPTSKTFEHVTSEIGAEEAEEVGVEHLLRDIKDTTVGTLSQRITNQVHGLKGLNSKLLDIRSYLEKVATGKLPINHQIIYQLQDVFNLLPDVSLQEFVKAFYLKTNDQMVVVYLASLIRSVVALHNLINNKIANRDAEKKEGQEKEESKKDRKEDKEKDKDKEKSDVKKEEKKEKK
Summary of the method: as §1

[5] = target: UCHL1 (UniProt P09936)
Sequence of UCHL1 (P09936 whole entry, looked up): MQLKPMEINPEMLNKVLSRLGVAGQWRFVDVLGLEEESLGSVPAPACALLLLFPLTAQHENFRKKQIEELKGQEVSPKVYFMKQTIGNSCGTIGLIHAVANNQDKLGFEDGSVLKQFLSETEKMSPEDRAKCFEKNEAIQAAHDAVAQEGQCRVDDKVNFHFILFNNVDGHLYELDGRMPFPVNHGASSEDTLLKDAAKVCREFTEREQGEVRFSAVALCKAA
Summary of the method: as §1

[6] = target: T4, UCHL3 (UniProt P15374)
T4 sequence (whole entry): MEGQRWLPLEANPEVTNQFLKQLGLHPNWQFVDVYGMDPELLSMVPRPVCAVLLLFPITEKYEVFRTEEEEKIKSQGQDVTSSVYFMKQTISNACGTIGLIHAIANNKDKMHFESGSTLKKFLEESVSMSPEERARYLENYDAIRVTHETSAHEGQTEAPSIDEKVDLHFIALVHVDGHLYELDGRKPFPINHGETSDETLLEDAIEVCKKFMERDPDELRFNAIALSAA
Summary of the method: as §1

[7] = target: T5, UCHL5 (UniProt Q9Y5K5)
T5 sequence (whole entry): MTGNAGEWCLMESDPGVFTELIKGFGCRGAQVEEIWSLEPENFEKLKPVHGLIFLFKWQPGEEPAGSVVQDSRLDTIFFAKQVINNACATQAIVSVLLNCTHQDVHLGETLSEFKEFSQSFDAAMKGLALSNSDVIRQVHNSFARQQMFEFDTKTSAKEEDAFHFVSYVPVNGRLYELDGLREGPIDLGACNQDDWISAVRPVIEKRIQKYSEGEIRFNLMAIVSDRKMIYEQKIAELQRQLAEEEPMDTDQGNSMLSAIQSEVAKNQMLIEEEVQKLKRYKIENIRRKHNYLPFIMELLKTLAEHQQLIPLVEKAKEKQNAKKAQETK
Summary of the method: as §1

[8] = target: USP10 (UniProt Q14694)
Sequence of USP10 (Q14694 whole entry): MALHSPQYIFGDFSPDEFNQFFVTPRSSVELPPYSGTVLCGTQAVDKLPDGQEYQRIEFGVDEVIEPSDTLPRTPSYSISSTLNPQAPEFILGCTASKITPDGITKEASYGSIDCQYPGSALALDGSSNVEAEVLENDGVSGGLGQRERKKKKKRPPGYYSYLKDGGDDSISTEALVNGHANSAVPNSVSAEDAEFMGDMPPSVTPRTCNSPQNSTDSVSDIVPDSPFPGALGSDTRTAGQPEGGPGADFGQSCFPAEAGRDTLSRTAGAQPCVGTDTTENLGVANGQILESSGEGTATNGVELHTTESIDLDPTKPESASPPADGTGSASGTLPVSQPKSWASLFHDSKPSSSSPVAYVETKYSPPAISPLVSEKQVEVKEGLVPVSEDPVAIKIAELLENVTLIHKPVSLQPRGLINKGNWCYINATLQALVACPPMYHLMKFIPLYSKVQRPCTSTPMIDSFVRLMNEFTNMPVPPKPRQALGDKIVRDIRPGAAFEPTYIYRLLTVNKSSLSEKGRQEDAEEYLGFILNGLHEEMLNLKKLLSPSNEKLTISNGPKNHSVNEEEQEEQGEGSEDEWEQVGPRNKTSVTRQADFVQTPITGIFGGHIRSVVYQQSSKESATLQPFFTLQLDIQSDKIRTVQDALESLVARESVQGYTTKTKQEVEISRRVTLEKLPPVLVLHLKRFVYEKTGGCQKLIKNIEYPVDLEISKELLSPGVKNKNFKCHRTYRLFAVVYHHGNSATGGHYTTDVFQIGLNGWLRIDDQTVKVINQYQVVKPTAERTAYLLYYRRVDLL
Summary of the method: as §1

[9] = target: T6, USP15 (UniProt Q9Y4E8)
T6 sequence (whole entry): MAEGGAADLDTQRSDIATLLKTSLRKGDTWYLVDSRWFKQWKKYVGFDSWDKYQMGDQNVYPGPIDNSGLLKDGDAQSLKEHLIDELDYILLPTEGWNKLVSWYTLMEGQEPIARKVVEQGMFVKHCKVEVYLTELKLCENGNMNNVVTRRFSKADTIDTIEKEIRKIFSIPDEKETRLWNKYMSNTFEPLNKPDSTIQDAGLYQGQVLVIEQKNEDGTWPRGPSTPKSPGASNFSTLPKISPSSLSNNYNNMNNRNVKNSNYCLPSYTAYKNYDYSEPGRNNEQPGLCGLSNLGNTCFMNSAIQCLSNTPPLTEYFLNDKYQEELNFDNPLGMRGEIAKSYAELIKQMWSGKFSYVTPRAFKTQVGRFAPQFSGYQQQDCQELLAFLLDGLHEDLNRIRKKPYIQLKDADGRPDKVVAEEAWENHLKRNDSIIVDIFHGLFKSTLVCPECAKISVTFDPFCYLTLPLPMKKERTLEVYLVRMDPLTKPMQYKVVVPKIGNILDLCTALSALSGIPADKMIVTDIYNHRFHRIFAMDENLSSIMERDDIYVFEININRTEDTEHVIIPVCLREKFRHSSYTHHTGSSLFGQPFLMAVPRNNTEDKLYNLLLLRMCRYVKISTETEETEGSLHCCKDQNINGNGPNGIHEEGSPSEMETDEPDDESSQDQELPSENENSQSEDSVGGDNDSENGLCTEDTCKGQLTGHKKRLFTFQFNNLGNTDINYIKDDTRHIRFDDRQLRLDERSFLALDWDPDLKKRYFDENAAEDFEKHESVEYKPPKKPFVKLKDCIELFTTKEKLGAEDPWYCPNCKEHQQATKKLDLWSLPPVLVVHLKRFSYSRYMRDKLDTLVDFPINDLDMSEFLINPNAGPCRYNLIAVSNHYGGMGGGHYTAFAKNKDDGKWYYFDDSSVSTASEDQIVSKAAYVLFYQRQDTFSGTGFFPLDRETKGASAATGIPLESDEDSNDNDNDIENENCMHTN
Summary of the method: as §1

[10] = target: USP16 (UniProt Q9Y5T5)
Sequence of USP16 (Q9Y5T5 whole entry, looked up): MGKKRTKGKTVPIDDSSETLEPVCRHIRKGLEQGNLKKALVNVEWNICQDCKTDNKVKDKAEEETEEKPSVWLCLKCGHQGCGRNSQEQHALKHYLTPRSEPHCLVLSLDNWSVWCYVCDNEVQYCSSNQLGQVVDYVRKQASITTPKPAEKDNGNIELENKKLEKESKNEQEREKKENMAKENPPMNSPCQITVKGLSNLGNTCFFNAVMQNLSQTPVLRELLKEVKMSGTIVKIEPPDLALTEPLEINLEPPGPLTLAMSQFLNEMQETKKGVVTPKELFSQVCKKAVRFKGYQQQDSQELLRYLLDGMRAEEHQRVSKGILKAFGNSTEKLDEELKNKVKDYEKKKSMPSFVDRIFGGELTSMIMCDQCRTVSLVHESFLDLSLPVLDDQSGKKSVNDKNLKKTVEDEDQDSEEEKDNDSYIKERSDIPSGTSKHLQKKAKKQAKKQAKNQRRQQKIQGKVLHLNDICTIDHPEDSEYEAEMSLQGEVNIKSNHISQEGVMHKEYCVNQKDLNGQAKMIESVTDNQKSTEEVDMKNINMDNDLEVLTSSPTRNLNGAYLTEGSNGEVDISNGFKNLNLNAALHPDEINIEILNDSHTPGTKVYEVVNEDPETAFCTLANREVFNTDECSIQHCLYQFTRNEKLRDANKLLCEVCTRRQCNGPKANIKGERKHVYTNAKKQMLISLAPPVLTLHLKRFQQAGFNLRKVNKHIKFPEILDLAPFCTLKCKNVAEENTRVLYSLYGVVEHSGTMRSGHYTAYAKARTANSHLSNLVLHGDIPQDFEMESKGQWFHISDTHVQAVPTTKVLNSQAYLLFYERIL
Summary of the method: as §1

Measured: log2 ratio of Biotin-Ahx-Ub-VS probe labelling

CN(C)C(=O)c1ccc(NC(=O)CCl)cc1
active: [5] -1.46
inactive: [1] -0.253 | [2] -0.664 | [3] -0.106 | [4] -0.259 | [6] -0.282 | [7] -0.194 | [8] -0.0447 | [9] 0.0049 | [10] -0.712
